According to PubChem BioAssay AID528 (NMMLSC, 2006):
The whole screen tested about 24,000 compounds, of which fewer than 10 were called active. Not shown: some 9% with an inconclusive outcome.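 The calls were made as follows: active = fluorescent ligand binding to cells raised by more than 40% of the manganese-induced maximum; inconclusive = compound's own fluorescence above 85% of the ligand control signal; inactive = the rest.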 Not all results are given here.

molecular target: Integrin alpha-4 (Homo sapiens) (UniProt P13612); assay: enhancers of LDV-FITC binding to VLA-4 integrin, primary screen, Jurkat cells, flow cytometry (AID 528); conditions: active compounds read high, screened at 10 µM (by protocol);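 also: 0% = ligand binding without compound and 100% = manganese-stimulated maximal binding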
Sequence (P13612 whole entry, looked up): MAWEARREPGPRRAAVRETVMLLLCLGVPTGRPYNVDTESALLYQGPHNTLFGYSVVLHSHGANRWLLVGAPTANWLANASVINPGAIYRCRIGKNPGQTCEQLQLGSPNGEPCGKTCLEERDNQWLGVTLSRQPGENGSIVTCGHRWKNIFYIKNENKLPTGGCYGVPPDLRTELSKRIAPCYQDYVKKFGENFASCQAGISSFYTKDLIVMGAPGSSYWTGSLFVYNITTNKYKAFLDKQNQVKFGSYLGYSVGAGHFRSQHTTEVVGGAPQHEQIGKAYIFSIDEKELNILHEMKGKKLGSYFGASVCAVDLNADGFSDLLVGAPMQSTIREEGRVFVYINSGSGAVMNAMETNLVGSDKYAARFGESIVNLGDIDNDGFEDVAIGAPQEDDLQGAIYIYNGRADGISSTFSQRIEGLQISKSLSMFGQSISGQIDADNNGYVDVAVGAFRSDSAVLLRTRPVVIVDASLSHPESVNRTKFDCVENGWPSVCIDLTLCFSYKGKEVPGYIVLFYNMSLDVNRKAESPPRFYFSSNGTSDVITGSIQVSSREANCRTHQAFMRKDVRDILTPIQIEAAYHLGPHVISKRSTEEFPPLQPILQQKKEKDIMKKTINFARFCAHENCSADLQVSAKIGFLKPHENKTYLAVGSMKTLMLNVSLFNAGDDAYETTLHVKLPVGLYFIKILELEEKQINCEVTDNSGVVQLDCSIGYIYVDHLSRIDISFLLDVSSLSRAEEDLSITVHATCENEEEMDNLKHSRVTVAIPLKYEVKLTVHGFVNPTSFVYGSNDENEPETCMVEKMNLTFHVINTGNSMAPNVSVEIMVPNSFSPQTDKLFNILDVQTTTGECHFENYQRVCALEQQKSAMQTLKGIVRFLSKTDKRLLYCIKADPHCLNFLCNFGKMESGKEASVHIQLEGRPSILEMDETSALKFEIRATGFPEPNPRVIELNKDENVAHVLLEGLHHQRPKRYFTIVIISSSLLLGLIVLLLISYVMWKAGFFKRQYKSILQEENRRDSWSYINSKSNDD

activation, inactive:
Cc1ccccc1S(=O)(=O)Cc1ccc(C(=O)NCCN2CCCCC2C)o1 (configuration not stated) -1%
Nc1c(C(=O)NCc2ccccc2)nnn1Cc1cccc(Cl)c1 -4%
CCCCCOC(=O)C1=C(C)Nc2nnnn2C1c1ccc(OC)c(OC)c1OC (configuration not stated) -4%
CCC(=O)N1c2ccc(S(=O)(=O)CCC(=O)N3CCN(c4ccccc4)CC3)cc2CC1C (configuration not stated) -5%
COc1ccc(OC)c(CNC(=O)CCc2nc(-c3cccs3)no2)c1 2%
Cc1ccccc1NC(=O)c1ccccc1 -14.5%
CCOC(=O)N1CCC(NC(=O)CCc2cn(C)c3ccccc23)CC1 8%
COc1cc2[nH]c(=S)n(Cc3ccc(C)o3)c(=O)c2cc1OC 0%
CCOC(=O)CNC(=O)CN1C(=O)CCSc2ccccc21 6%
CCOC(=O)c1ccc(CS(=O)c2ccc(Cl)cc2)o1 (configuration not stated) 4%
COC(=O)C1=C(C)OC(N)=C(C#N)C1c1cc(OC)ccc1OC (configuration not stated) -3%
Cc1ccc(NC(=O)C2CC(c3ccc(F)cc3)=NO2)cc1 (configuration not stated) 3%
CCc1c(C)c2c(C)[nH]nc2oc1=O -1%
CC12COC3(C(=O)Nc4ccc(Cl)cn4)CC1CCC32C (configuration not stated) 5%
Cc1ccc(S(=O)(=O)NCC(=O)N(CC(=O)NC2CCCCC2)Cc2ccco2)cc1 2%
O=C1Nc2c(Br)cc(Br)cc2C1(O)N1CCOCC1 (configuration not stated) 9%
CCOC(=O)N1CCN(C(=O)C2CC(c3ccc(F)cc3)=NO2)CC1 (configuration not stated) 6%
Clc1ccc(Cc2nn3c(-c4ccncc4)nnc3s2)cc1 2%
CCOCCc1c(O)nc(SCC(=O)NCc2ccco2)[nH]c1=O -1%
COc1cccc(C(=O)Nc2c3c(nn2-c2cccc(C)c2C)CS(=O)(=O)C3)c1OC -3%
COc1ccc2oc(=O)c(C(=O)N3CCN(c4ccccc4F)CC3)cc2c1 3.5%
CCOc1ccccc1NC(=O)C1CCN(S(=O)(=O)c2c(C)nn(C)c2C)CC1 2%
COc1ccc(CCNC(=O)CCCCn2c(=O)[nH]c3ccccc3c2=O)cc1OC 4%
C#CC(C)(C)NC(=O)CSc1nc2c(c(=O)n(C)c(=O)n2C)n1CCCC 8%
CCCS(=O)(=O)N1CCCC(C(=O)N2CCN(c3ccccc3)CC2)C1 (configuration not stated) 0%
CCOC(=O)C1CCCN(C(=O)C2CCN(c3nnc(-n4cccc4)s3)CC2)C1 (configuration not stated) -1%
CCOC(=O)N1CCC(Nc2c(NCCCN3CCN(c4ccc(OC)cc4)CC3)c(=O)c2=O)CC1 -4%
